The list is not random: actives were taken first. Their share in the collection is about 10%.
GPT2 inh = blocks human glutamate pyruvate transaminase 2; Q8TD30; Recombinant GPT2, coupled pyruvate oxidase/HRP Amplex Red fluorescence; Potency, µM (doses to about 57.7 µM), inactives show at the top dose activity change, negative = inhibition, most hits filed as inhibitors; 0.25% of 100,000 active; AID 1671188; note: nearly all actives have a fitted effect of over 60% in size
Target sequence (Q8TD30 whole entry, looked up): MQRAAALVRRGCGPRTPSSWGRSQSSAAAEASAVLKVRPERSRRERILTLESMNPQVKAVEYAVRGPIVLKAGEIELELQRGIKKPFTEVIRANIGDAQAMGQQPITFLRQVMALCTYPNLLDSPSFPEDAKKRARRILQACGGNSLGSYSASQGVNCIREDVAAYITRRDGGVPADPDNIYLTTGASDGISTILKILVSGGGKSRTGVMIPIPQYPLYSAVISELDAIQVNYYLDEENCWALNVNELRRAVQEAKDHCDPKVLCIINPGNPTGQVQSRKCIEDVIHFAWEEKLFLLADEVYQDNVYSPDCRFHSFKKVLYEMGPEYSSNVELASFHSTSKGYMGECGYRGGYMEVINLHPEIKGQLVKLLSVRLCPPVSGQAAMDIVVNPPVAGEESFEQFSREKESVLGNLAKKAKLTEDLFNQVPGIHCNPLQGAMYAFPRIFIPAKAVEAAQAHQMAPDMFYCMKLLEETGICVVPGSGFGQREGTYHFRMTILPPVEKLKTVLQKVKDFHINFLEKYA
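Fluorescence read-out: pyruvate from GPT2 turnover coupled to pyruvate oxidase, HRP and Amplex Red (0.2mM ThPP, 0.2U/mL PO and HRP, 50uM Amplex final). Substrates 250uM a-KG, 2mM L-alanine; enzyme 10ng/uL; 30 min RT.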
FLuc inh = Photinus pyralis luciferase inhibition; AID 1347043; P08659; 2.5% of 76,000 active; Potency, µM (titrated, usually from 115 µM), usual class: inhibitors; purified P. pyralis luciferase, luminescence, biochemical; note: nearly all actives have a fitted effect of over 65% in size
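Inhibitors were tested against purified firefly luciferase in a biochemical, low-substrate format (both substrates at 10uM) and luminescence measured with a CCD imager.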
hNpr1 antagonist = blocks ANP-stimulated signaling of human Npr1 receptor | P16066 | HEK293 hNpr1 GloSensor cGMP, ANP-stimulated luminescence | Potency, µM (series often up to 46.3 µM), inactives show at the highest dose activity change, negative = inhibition, actives largely listed as inhibitors | 1.6% of 76,000 active | AID 1347048; calls by dose curve; note: nearly all actives have a fitted effect of over 60% in size
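HEK293 cells stably expressing human Npr1 and cGMP GloSensor pGS-40F, loaded 2 h with 2% GloSensor reagent, given compound 30 min at room temperature. Luminescence read before and 20 min after 0.1 nM hNppA.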
NIH3T3 tox = kills NIH 3T3 cells; NIH 3T3 viability, CellTiter-Glo ATP luminescence, 48-72 h; 4.3% of 94,000 active; Potency, µM (highest dose often 96.7 µM), without a hit: at the highest dose activity change, negative = cytotoxicity, hits mostly inhibitors; note: nearly all actives have a fitted effect of over 55% in size
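Luminescent ATP readout (CellTiter-Glo, 10 min RT) after 48 or 72 hr compound exposure of NIH 3T3 cells seeded at 400 cells/well in 1536-well format; quantitative HTS.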
HEK cytotox = cytotoxic compounds in HEK 293 cells; 6.6% of 94,000 active; Potency, µM (series often up to 115 µM), for the others: at the highest dose activity change, negative = cytotoxicity, actives largely listed as inhibitors; HEK 293 viability, ATP luminescence (CellTiter-Glo), 48-72 h; note: nearly all actives have a fitted effect of over 60% in size
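HEK 293 cells seeded at 250 cells/well were exposed to compound for 48 or 72 hr at 37 degree Celsius. Viability taken as ATP content by CellTiter-Glo luminescence.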
Starred values were filed as active, the others as inactive; i = inactive; ? = inconclusive; . = no result shown; [ ] = another dose, or the depositor's remark. Unless noted, calls come from the whole dose curve; as a rule, active = well fitted curve in the direction sought with a large enough effect; inconclusive = small, poorly fitted or top-dose-only effect, or another doubt; inactive = no such curve, though single readings can be large; an effect the other way counts as inactive or inconclusive. % is set by controls: 0 for no effect and ±100 for the full control effect; potency is the fitted concentration of half-maximal effect.

SMILES | GPT2 inh | FLuc inh | hNpr1 antagonist | NIH3T3 tox | HEK cytotox
COc1ccc(-c2noc([C@@H]3C[C@H](NCc4ccc(N(C)C)cc4)CN3C)n2)cc1 | i | 63.1µM* | -15.5%[70.6 µM] | 50.1µM* | 35.5µM*
Cc1ccc(S(=O)(=O)N[C@H]2C[C@@H](c3nc(-c4ccccc4)no3)N(C)C2)cc1 | -7.9%[88.5 µM] | ? | 1.4%[70.6 µM] | -28.1%[174 µM] | ?
Cc1cccc(N2Cc3c(NCCO)ncnc3N(C)CC2=O)c1 | ? | . | . | -15.0%[138 µM] | 2.6%[172 µM]
CN(C)C(=O)C1CCc2nnc(-c3ccc(F)cc3)n21 (centres undefined) | i | . | . | -0.2%[138 µM] | 3.9%[172 µM]
CC(C)NC(=O)c1nc(-c2cccc(C(F)(F)F)c2)c2ccccn12 | 0.9%[88.5 µM] | i | 13.0% | 89.1µM* | 79.4µM*
Cc1nnc(-c2cc(-c3cnn(C)c3)ccn2)n1C1CCCCC1 | -9.8%[88.5 µM] | i | -0.4%[70.6 µM] | ? | 2.2%[172 µM]
F[C@@H]1CN(CC2CC2)C[C@@H]1OCc1nc2ccccc2o1 | i | 35.5µM* | 0.8%[70.6 µM] | -12.7%[174 µM] | -9.7%[230 µM]
COc1ccc(OC)c(CN2CCc3ncc(C(=O)Nc4ccccc4)n3CC2)c1 | -0.4%[88.5 µM] | i | -7.7%[70.6 µM] | ? | 112µM*
CC(C)CNC(=O)c1cc(-c2ccsc2)nc2c1cnn2C | i | . | . | ? | 70.8µM*
CCN1C(=O)CCc2cc(NC(=O)CC(C)C)ccc21 | -8.2% | i | -1.6% | -5.4% | 9.6%
COc1ccc(Nc2ccc3nnc(-c4ccc(C)cn4)n3n2)cc1 | 1.1%[88.5 µM] | i | -6.8%[70.6 µM] | ? | 70.8µM*
CC(C)NC(=O)c1coc(COc2ccc3c(c2)C(c2cccc(F)c2)N(C(=O)C2CC2)CC3)n1 (centres undefined) | i | i | -13.0% | 22.4µM* | ?
O=[S+]([O-])(c1cccc(C(F)(F)F)c1)N1CCCN(c2ccnc3ccnn23)CC1 | i | . | . | ? | 44.7µM*
CCc1nn(-c2ccc(F)cc2)c(Oc2ccccc2)c1CCC(=O)NCC1CCCO1 (centres undefined) | i | i | ? | 31.6µM* | 39.8µM*
CN(C(=O)c1cccc(Cl)c1)C1CCCc2ccccc21 (centres undefined) | -26.4%[88.5 µM] | i | -13.8%[70.6 µM] | ? | 70.8µM*
O=C(CC1CCCC1)N1CCC2(CC1)C(=O)N(c1cccc(F)c1)C2c1ccccc1 (centres undefined) | 0.8% | . | . | ? | ?
CCc1noc([C@@H]2CC(F)(F)CN2C(=O)c2ccoc2C)n1 | 2.3% | 35.5µM* | -4.0% | -8.9% | ?
CC(NC(=O)C1CCN(C(=O)c2ncn3c2COC(c2ccc(F)cc2)C3)CC1)c1ccc(F)cc1 (centres undefined) | i | i | 3.9% | i | 9.7%
COc1ccc(CCNC(=O)C2CCc3nnc(-c4ccc(F)cc4)n32)cc1 (centres undefined) | i | . | . | -1.8% | 0.8%
COc1ccccc1-c1cccc(CN2CCCC(C(=O)N3CCC(c4ccccc4)CC3)C2)c1 (centres undefined) | -9.0% | . | . | ? | 39.8µM*
CC(C)CN1C(=O)COC[C@@H]1[C@H](O)c1ccc(NC(=O)c2ccc3c(c2)OCO3)cc1 | i | 63.1µM* | -0.9%[70.6 µM] | -12.5%[138 µM] | -21.8%[172 µM]
CC(=O)N1CCC(c2nnc3n2C(C(=O)NC2CCCCC2)CC3)CC1 (centres undefined) | 3.1% | . | . | i | i
CCN1c2cc(C(=O)Nc3cccc(OC(F)(F)F)c3)ccc2C(=O)N2CCCCC21 (centres undefined) | i | i | -10.0% | ? | 25.1µM*
O=C(Nc1cccc(F)c1)N1Cc2[nH]cnc2C[C@H]1c1nc(-c2ccc(F)c(Cl)c2)no1 | -6.3% | ? | -15.6% | ? | ?
C[S+](=O)([O-])N1CCC(Cn2ccc3c(N4CCOCC4)nc(-c4cccc5[nH]ccc45)cc32)CC1 | -9.4% | i | -6.7% | -28.8% | ?
SMILES | GPT2 inh | FLuc inh | hNpr1 antagonist | NIH3T3 tox | HEK cytotox
O=C(NCCCc1ccccc1)c1cc(-c2ccccc2)c2nncn2n1 | -3.1% | . | . | ? | 44.7µM*
CC1CCN(c2ncncc2-c2nc(-c3ccccc3)no2)CC1 | 3.7% | ? | 2.2% | ? | 79.4µM*
COc1ccc(CCNC(=O)c2nnn3c2COC(c2ccc(C)cc2)C3)cc1OC (centres undefined) | ? | i | -18.2% | ? | ?
Cc1nnc(-c2cc(N3CCN(c4ccccn4)CC3)ccn2)n1-c1ccccc1 | -6.4%[88.5 µM] | i | -2.0%[70.6 µM] | ? | ?
COCCN1C(=O)CCc2cc(NC(=O)c3ccc4c(c3)OCO4)ccc21 | 3.2% | 39.8µM* | 2.2% | -7.3% | ?
O=C1NCc2ccccc2CC12CCN(Cc1ccc(Cl)o1)C2 (centres undefined) | 3.5% | . | . | -20.8% | ?
COc1cccc(CNC(=O)C2CN(C3CCCC3)C(=O)N2)c1 (centres undefined) | i | . | . | -6.0%[138 µM] | i
O=C(NCCCc1ccccc1)c1cn2cc(-c3cccc(C(F)(F)F)c3)sc2n1 | -11.7% | . | . | ? | ?
O=C(Cc1c[nH]c2ncc(-c3cccnc3)cc12)NCCc1ccccn1 | -22.6%[88.5 µM] | i | -0.6%[70.6 µM] | 100µM* | -3.9%[172 µM]
N#Cc1cccc(CN2CCCCCNC(=O)[C@@H]3CCC[C@@H]32)c1 | -16.2% | i | -2.5% | -24.3% | -21.2%
C#Cc1cccc(C(=O)N2CCC(Cc3ccc(Cl)cc3)(C(=O)OCC)CC2)c1 | -13.9% | i | -4.7% | 20µM* | ?
CCOC(=O)C1=C(C)N=C2SC=C(CC(=O)N3CCC(C)CC3)N2C1c1ccc(C)cc1C (centres undefined) | i | i | ? | ? | ?
CCCN1CCc2nc(C(=O)Nc3nc(C)cs3)oc2CC1 | -3.3%[88.5 µM] | 20µM* | -2.4%[70.6 µM] | -22.9%[138 µM] | ?
O=C(NC1CCN(CCn2nc3n(c2=O)CCCC3)C1)c1ccccc1F (centres undefined) | . | . | . | i | -4.7%
O=C(c1cccc(F)c1)N1CCCC(Cc2noc(-c3ccccc3)n2)C1 (centres undefined) | -35.6% | i | -9.0% | 31.6µM* | ?
CCc1nn(-c2ccc(OC)cc2)c(Oc2ccccc2F)c1CCC(=O)N(CC)CC | i | i | -15.7% | 44.7µM* | ?
COc1cccc(N2C(=O)NC(=NC3CCCCC3)C23CCN(C(=O)c2ccccc2)CC3)c1 | -25.3% | . | . | 31.6µM* | -3.6%
O[C@@H]1CN(Cc2ccc(-n3cccn3)cc2)CC[C@H]1c1ccc(F)cc1 | i | i | ? | -28.6% | 39.8µM*
COc1ccc(C(=O)N2CCC(CCn3c(C)cnc3-c3cccnc3)CC2)cc1 | ? | . | . | ? | -29.7%

Assay outcomes (PubChem)
